Data on 16 compounds can be found in PubChem BioAssay.

Activity calls are given as the source filed them.

Assay [1] is described as follows: binders of probe aFSTL3 on microarray, primary screen, stem cell growth factor project, biochemical, small-molecule microarray, fluorescence 635/667 (AID 1064).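 Note: measures binding of the biotinylated anti-FSTL3 antibody to printed compounds.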 Conditions: higher = more signal.
Assay [2] can be described thus: binders from COS7 lysate, DM2A8 probe, primary screen, torsin A project, cell lysate, small-molecule microarray, fluorescence 635/667 (AID 1065). Conditions: higher = more signal, COS7 lysate expressing mutant human TOR1A.
Assay [3] is described as follows: binders of probe aFGF2 on microarray, primary screen, stem cell growth factor project, biochemical, small-molecule microarray, fluorescence 635/667 (AID 1067).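 Note: measures binding of biotinylated aFGF2 protein to printed compounds on slides; z-score merges feature fluorescence and signal-to-noise across triplicate slides.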 The conditions noted are these: higher = more signal.
Assay [4] in a line: binders of probe aFGF10 on microarray, primary screen, stem cell growth factor project, biochemical, small-molecule microarray, fluorescence 635/667 (AID 1071).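 Note: score merges 667 nm spot intensity and signal to noise from triplicate slides.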 Conditions: higher = more signal.
The target in assay [5] is Neurogenic locus notch homolog protein 2 (Homo sapiens) (UniProt Q04721). Description: Notch2 binders on small-molecule microarrays, primary screen, biochemical, small-molecule microarray, 635 nm fluorescence, stem cell growth factors (AID 1073). Conditions: Notch2 binding, higher = more signal.
Neurogenic locus notch homolog protein 2 (Homo sapiens), sequence (Q04721 whole entry, looked up, canonical isoform): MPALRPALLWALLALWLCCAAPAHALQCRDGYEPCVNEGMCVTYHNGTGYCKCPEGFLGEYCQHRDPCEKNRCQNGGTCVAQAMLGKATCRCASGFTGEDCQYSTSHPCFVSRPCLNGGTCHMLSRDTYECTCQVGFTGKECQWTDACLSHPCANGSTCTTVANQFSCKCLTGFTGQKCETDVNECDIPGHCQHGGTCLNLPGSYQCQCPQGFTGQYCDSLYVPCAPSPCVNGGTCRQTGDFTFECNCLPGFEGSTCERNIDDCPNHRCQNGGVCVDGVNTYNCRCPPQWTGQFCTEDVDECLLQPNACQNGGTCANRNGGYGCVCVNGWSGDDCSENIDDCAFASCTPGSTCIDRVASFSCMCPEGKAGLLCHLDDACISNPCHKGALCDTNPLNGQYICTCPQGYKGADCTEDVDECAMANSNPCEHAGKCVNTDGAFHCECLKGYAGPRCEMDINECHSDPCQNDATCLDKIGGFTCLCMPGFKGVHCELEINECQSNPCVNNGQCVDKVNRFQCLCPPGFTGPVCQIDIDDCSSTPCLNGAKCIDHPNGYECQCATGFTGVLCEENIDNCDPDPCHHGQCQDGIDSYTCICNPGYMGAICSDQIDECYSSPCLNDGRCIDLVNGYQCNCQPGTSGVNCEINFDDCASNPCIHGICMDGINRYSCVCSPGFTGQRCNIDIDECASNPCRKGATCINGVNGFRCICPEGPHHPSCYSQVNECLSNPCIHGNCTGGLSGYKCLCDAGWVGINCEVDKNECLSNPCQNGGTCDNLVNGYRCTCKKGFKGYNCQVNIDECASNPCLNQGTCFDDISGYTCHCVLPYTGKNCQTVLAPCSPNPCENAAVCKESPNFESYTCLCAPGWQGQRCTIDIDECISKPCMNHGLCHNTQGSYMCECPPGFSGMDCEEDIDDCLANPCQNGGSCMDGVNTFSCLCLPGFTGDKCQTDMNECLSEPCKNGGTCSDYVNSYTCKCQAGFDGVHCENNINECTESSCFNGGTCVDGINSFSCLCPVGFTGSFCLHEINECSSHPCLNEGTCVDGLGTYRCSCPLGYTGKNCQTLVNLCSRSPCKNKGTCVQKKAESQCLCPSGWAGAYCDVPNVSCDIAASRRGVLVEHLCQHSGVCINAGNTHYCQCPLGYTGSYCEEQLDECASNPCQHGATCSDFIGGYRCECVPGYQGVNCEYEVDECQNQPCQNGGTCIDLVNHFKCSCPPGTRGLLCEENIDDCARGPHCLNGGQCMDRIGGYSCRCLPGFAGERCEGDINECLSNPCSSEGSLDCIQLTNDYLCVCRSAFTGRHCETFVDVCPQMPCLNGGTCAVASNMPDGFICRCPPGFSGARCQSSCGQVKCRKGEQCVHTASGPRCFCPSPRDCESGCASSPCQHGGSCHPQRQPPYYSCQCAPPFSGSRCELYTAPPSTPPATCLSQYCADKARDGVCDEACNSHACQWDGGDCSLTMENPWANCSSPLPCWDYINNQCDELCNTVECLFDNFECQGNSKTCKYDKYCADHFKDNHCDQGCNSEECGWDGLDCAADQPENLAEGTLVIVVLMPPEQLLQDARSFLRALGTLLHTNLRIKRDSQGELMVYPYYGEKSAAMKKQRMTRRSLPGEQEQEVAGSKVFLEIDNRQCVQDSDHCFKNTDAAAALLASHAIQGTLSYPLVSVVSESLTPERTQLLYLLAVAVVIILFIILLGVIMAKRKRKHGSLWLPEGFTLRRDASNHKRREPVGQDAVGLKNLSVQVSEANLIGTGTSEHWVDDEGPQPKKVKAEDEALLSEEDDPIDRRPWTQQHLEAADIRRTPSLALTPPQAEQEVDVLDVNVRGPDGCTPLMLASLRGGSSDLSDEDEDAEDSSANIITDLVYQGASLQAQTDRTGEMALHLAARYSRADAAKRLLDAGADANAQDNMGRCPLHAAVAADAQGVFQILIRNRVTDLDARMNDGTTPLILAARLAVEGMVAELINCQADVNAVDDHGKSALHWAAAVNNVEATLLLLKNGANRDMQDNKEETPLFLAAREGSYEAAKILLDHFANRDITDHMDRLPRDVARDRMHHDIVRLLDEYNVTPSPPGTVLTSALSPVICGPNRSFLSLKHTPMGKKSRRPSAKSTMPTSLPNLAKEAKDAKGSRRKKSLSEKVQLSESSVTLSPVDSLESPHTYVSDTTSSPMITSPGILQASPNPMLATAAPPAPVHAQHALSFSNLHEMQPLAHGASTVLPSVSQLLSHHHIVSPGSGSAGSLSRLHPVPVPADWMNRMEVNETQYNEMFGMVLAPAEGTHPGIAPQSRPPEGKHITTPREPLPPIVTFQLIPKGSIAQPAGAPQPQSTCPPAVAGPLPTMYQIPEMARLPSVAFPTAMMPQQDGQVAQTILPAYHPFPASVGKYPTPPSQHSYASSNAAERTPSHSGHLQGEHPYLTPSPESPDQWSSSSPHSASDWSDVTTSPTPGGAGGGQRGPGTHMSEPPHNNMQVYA
Assay [6] concerns the target Pro-neuregulin-1, membrane-bound isoform (Homo sapiens) (UniProt Q02297). The experiment in a line: NRG1 binders on small-molecule microarrays, primary screen, psychiatric disease protein project, biochemical, small-molecule microarray, fluorescence 635/667 (AID 1075).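 Note: score combines 667 nm spot fluorescence with signal to noise.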 The conditions noted are these: NRG1 binding, 635 nm fluorescence, higher = more signal.
The test system of assay [7] is Neuregulin-1 EGF-like domain. Description: binders of neuregulin-1 EGF-like domain, primary screen, biochemical, small-molecule microarray, 635 nm fluorescence (AID 1081).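 Note: binding of the protein to compounds printed on small-molecule microarray slides.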 The conditions noted are these: small-molecule microarray binding, higher = more signal.
The nature of assay [8]: FRG1 promoter luciferase signal modulators, primary screen, FRG1 inhibition for FSHD, cell-based, C2C12 myotubes, firefly/Renilla luciferase, luminescence (AID 1084). Conditions: higher = more signal, called active from +8 up or from −8 down.
Assay [9] in a line: binders of probe aFST on microarray, primary screen, stem cell growth factor project, biochemical, small-molecule microarray, fluorescence 635/667 (AID 1086).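 Note: score merges 667 nm fluorescence with signal-to-noise of each printed compound spot.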 Conditions: higher = more signal.
A short description of assay [10]: binders of probe aHhip on microarray, primary screen, stem cell growth factor project, biochemical, small-molecule microarray, fluorescence 635/667 (AID 1087).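 Note: score merges spot fluorescence at 667nm with spot signal to noise ratio.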 The conditions noted are these: higher = more signal.

Pro-neuregulin-1, membrane-bound isoform (Homo sapiens), sequence (Q02297 whole entry, looked up, the tested form may be a part, canonical isoform): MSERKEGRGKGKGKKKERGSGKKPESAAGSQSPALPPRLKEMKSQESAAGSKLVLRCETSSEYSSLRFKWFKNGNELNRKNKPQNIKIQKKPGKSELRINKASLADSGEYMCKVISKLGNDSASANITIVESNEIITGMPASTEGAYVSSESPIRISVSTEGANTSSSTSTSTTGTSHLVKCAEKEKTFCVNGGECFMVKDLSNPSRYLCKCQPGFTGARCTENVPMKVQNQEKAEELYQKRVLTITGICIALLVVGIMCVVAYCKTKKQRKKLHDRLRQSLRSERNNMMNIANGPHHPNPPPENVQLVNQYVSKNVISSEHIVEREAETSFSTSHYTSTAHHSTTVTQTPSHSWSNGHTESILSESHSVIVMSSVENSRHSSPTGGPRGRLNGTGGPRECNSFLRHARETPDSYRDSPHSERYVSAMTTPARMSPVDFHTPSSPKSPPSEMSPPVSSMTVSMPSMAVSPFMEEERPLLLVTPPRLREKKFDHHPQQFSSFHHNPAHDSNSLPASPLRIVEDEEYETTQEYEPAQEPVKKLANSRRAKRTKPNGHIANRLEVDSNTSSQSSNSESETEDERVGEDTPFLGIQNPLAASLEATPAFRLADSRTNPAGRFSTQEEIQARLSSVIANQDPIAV

Regarding `CCOC(=O)C[C@H]1[C@H](OC(=O)c2ccc(-c3ccccc3)cc2)[C@@H](NC(=O)c2ccc(-c3ccccc3)cc2)c2cc(OCCCO)ccc2N1C(=O)c1ccccc1`, the composite z-score was -0.326 in assay [1]; 0.254 in [2]; -0.0317 in assay [3]; 0.573 in assay [4]; 0.528 in assay [5]; 0.534 in [6]. The composite z-score is 0.905 in [7], 0.627 in [9] and -0.213 in assay [10]. Also, the z-score in assay [8] was -0.281 (inactive).

Take `CC(C)C(=C=CC[C@H](O)c1cccc(OCCO)c1)C[C@H](O)c1ccccn1`: the composite z-score in [1] is -0.242; in [2] it was -0.243; in assay [3], -0.166; in [4] it was 0.016; in assay [5], -0.0938; in [6], -0.272. The composite z-score in assay [7] is 1.05; in assay [9] it was -0.0565; in [10] it was -0.0645. The z-score in assay [8] was -0.29 (inactive).

For the compound `COc1cc(Cc2cc3c(c(-c4ccccc4)n2)[Si](C(C)C)(C(C)C)OC3)cc(OC)c1OC`, the composite z-score is 0.13 in [1]; 0.0203 in [2]; -0.141 in assay [3]; 0.305 in [4]; -0.374 in assay [5]; -0.289 in [6]. Moreover, the composite z-score was -0.683 in assay [7], 0.0647 in assay [9] and 0.0274 in [10]. The z-score in assay [8] was -0.277 (inactive).

For `COC(=O)C1(CC(C)C)C=C2C(=C(C)C(=O)C2C)CN1` (stereo not given), the composite z-score in assay [1] was 1.72; in assay [2] it was 0.126; in [3], 0.317; in assay [4] it was -0.302; in assay [5], 0.28; in assay [6], -0.304. Besides, the composite z-score in [7] was determined as 0.641; in [9], 1.58; in assay [10], 1.43. Further, the z-score in [8] is 2.36 (inactive).

Turning to `COc1cc(Cc2cc3c(c(CCc4ccccc4)n2)[Si](C(C)C)(C(C)C)O[C@H]3c2ccccc2)cc(OC)c1OC`, the composite z-score was 0.962 in [1]; -0.133 in assay [2]; -0.0454 in assay [3]; 0.169 in assay [4]; -0.285 in assay [5]; -0.499 in assay [6]. Further, the values for the composite z-score in assay [7], in assay [9] and in assay [10] were -0.44, -0.273 and -0.0102, respectively. In [8], the z-score is -0.149 (inactive).

With `COC(=O)C1=CC(CCCO)=CC(c2ccc(CN3CCCC3)cc2)N(C)C=C1C(=O)OC` (stereo not given), the composite z-score in [1] worked out at 0.114; in [2] it was 1.34; in assay [3], 0.0755; in assay [4] it was 1.21; in assay [5], 1.13; in assay [6], 1.93. In addition, the composite z-score in [7] was 1.18; in assay [9], 0.989; in assay [10], -0.219. For the same compound, the z-score in [8] was 0.48 (inactive).

Take `C=C(C)C1CN([C@H](CO)c2ccccc2)C(=O)/C1=C\c1ccccc1` (stereo not given in full): the composite z-score is -0.511 in [1]; 0.188 in [2]; -0.111 in [3]; 0.305 in assay [4]; -0.0443 in assay [5]; 0.049 in assay [6]. For the same compound, the composite z-score in [7] is 0.465; in [9], 0.173; in [10] it was -0.174. In assay [8], the z-score is -1.39 (inactive).

In the case of `COC(=O)[C@@]1(Cc2ccc(F)cc2)[C@H]2c3cc(C(=O)N4CCCC4)n(CCc4c[nH]c5cc(F)ccc45)c3C[C@H]2CN1C(=O)c1ccccc1`, the composite z-score in [1] was determined as 0.198; in assay [2] it was 0.197; in [3], 0.289; in [4], 0.634; in assay [5], 1.68; in assay [6] it was 2.01. Besides, the composite z-score came out at 1.35 in [7], 1.69 in assay [9] and 0.281 in [10]. Besides, the z-score in assay [8] is 0.53 (inactive).

With `CC(C)c1ccc(NN2C(C(O)C(C)c3ccccc3)C=CC3C(=O)N(c4ccccc4)C(=O)C32)cc1` (stereo not given), the composite z-score in assay [1] was 1.31; in assay [2], 1.04; in assay [3] it was 0.51; in assay [4] it was 1.08; in assay [5], 1.71; in assay [6] it was 2.09. The results for the composite z-score in assay [7], in assay [9] and in assay [10] were 1.12, 1.97 and -0.12, respectively. In assay [8], the z-score was -0.632 (inactive).

Regarding `COc1ccc([Si](C)(C)[C@H]2[C@H](CC(=O)N(CCO)Cc3ccccc3)O[C@@]3(C(=O)N(Cc4ccc(N5C(=O)c6cccc7cccc5c67)cc4)c4ccccc43)[C@@H]2C)cc1`, the composite z-score in assay [1] is -0.0915; in [2] it was 0.285; in assay [3], -0.0249; in assay [4], 0.479; in assay [5], 0.141; in assay [6], 1.14. Moreover, the composite z-score is 1.14 in assay [7], 0.193 in assay [9] and 0.12 in [10]. Further, the z-score in assay [8] was -3.26 (inactive).

As to `O=C1NC(=O)C2C1C=CC(C(O)C(c1ccccc1)c1ccccc1)N2Nc1ccccn1` (stereo not given), the composite z-score came to 0.473 in assay [1]; 0.521 in [2]; 0.162 in assay [3]; 0.951 in assay [4]; 1.05 in [5]; 0.604 in [6]. For the same compound, the figures for the composite z-score in [7], in [9] and in [10] were 1.25, 0.59 and -0.0959, respectively. For the same compound, the z-score in [8] was 0.723 (inactive).

With `CCCCCCc1nc(-c2ccc(OC)nc2)c(C)c2c1[Si](C(C)C)(C(C)C)OC2`, the composite z-score was -0.314 in assay [1]; -0.0637 in assay [2]; -0.0502 in assay [3]; -0.234 in [4]; 0.0716 in [5]; -0.64 in assay [6]. For the same compound, the composite z-score in [7] was -0.59; in [9] it was 0.0446; in [10], -0.0994. In addition, in assay [8], the z-score is 0.329 (inactive).

Take `Cc1ccc(S[C@]2(C(=O)NC(C)C)CC(=O)N(Cc3ccccc3)[C@@H]2c2ccc(CO)cc2)cc1`: the composite z-score in assay [1] is 0.466; in assay [2], -0.488; in assay [3], -0.0909; in assay [4], -1; in assay [5], -1.25; in [6] it was 1.56. For the same compound, the composite z-score was 0.57 in assay [7], -0.604 in assay [9] and 0.0373 in assay [10]. Further, in assay [8], the z-score is -2.62 (inactive).

`C=CC[C@H](O)c1ccc(O)c(F)c1`: the composite z-score is 0.226 in assay [1]; -1.35 in [2]; -0.076 in assay [3]; -0.819 in assay [4]; -1.73 in assay [5]; -0.676 in assay [6]. Moreover, the composite z-score in assay [7] is -0.502; in assay [9], -1.39; in assay [10] it was 0.414. Besides, in assay [8], the z-score is 1.17 (inactive).

For `CCCNC(=O)[C@@]1(Sc2ccc(C)cc2)CC(=O)N(Cc2cc(C(F)(F)F)cc(C(F)(F)F)c2)[C@@H]1c1ccc(CO)cc1`, the composite z-score in assay [1] was 0.708; in [2], -0.332; in assay [3] it was -0.0363; in [4], 0.0551; in assay [5], -0.608; in [6], -0.78. Besides, the figures for the composite z-score in assay [7], in assay [9] and in assay [10] were 0.791, -0.486 and -0.236, respectively. For the same compound, the z-score in assay [8] is 0.621 (inactive).

As to `C#CCN(C(=O)OC(C)(C)C)[C@H](CO)c1ccccc1`, the composite z-score in assay [1] is -0.402; in assay [2], 0.289; in [3], -0.113; in assay [4], 0.0182; in assay [5], -0.148; in [6] it was -0.329. Moreover, the composite z-score was 0.77 in assay [7], 0.115 in [9] and -0.111 in [10]. In addition, the z-score in assay [8] was -0.0216 (inactive).
